# USP2a inhib = qHTS Assay for Inhibitors of Ubiquitin-specific Protease USP2a; Ubiquitin carboxyl-terminal hydrolase 2 (Homo sapiens), O75604; USP2a enzymatic assay, qHTS inhibition; Potency, µM (top dose mostly 38.3 µM), for inactives: at the highest dose activity change, negative = inhibition, usual class: inhibitors; actives 0.1% (n = 60,000); AID 927, 2007; further: potency means the concentration at half of the fitted maximal effect; nearly all actives have a fitted effect of over 60% in size
#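 20 nM USP2 core + cpd, 30 min RT; add 20 nM Ub-PLA2/20 uM NBD C6-HPC; read Ex460/Em535 at 0 h and 2.5 h. Normalized to NEM; qHTS curve fit/classification.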
# BRCT inh green = qHTS Assay for Inhibitors of BRCT-Phosphoprotein Interaction (Green Fluorophore). AID 875, 2007. BRCA1 BRCT-phosphopeptide binding, green fluorescence polarization. Potency, µM (titrated, usually from 76.9 µM), for the others: at the highest dose activity change, negative = inhibition, usual class: inhibitors. actives 0.05% (n = 75,000);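 further: potency means the concentration at half of the fitted maximal effect; plate controls were peptide without protein for full effect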
# Target sequence (P38398 whole entry, looked up): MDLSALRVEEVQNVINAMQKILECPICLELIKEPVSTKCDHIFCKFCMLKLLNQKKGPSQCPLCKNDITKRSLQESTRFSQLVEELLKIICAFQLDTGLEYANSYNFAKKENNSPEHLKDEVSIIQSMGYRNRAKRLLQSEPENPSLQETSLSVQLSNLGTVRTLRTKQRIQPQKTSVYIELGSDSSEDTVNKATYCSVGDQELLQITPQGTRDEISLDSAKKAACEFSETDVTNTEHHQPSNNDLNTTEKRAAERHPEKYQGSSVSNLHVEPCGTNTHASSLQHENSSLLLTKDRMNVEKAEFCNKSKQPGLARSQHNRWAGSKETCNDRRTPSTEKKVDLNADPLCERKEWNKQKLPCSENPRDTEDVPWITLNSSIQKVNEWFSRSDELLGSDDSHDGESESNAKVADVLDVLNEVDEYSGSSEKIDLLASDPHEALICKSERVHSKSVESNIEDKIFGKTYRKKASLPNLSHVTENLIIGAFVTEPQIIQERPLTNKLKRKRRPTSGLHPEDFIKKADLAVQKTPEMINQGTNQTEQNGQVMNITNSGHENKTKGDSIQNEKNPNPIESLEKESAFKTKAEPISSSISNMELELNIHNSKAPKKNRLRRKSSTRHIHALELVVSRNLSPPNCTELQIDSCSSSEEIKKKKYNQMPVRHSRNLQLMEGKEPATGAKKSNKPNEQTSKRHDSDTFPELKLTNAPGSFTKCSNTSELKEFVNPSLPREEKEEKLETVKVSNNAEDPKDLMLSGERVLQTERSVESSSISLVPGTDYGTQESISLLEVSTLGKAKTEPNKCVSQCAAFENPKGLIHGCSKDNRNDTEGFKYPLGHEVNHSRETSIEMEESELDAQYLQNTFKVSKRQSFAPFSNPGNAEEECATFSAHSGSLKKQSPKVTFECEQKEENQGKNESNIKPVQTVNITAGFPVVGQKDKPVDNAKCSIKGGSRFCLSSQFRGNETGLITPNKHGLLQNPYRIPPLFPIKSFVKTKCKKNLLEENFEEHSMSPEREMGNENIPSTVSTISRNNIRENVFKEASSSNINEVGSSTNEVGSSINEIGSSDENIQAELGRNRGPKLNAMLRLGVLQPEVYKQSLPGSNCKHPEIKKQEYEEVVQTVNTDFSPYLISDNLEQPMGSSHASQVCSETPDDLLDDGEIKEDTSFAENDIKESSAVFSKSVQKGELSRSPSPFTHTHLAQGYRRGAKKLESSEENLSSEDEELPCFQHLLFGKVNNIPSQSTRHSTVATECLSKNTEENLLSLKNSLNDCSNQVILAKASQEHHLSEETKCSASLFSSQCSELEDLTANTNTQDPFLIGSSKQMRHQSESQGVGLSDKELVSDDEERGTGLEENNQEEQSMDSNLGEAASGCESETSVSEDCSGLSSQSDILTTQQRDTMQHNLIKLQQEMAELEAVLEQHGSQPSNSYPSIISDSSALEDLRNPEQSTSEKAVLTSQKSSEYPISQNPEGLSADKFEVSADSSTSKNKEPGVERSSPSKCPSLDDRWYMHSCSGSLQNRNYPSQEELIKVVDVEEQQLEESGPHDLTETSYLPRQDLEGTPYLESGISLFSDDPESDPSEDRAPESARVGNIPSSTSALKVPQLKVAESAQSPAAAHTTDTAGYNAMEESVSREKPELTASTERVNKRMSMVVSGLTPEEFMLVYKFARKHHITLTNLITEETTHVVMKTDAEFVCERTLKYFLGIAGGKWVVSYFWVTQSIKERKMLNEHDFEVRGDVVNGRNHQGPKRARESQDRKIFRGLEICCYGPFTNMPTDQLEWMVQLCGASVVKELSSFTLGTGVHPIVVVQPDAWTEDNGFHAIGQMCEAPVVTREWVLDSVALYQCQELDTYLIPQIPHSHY
#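 Fluorescence polarization: His-tagged BRCT (~35 kDa BRCA1 C-terminus, 250 nM) bound to 100 nM fluorescein-labeled phosphorylated 10-aa BACH1 peptide, pH 7.3 phosphate buffer with DTT and Tween 20. Compounds incubated 12 min at room temperature; inhibition read as lowered polarization.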
# BRCT inh red = qHTS Assay for Inhibitors of BRCT-Phosphoprotein Interaction (Red Fluorophore). BRCT-phosphopeptide binding, red fluorescence polarization. Potency, µM (top dose mostly 76.9 µM), for the others: at the highest dose activity change, negative = inhibition, usual class: inhibitors. actives 0.03% (n = 75,000). AID 892, 2007; further: on the % scale 0 is the no-effect control and ±100 the full control effect
#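 Rhodamine-labelled pBACH1 10-mer (100 nM) bound to BRCT domain (100 nM) at pH 7.3; compounds incubated 12 min room temperature, polarization read. Free peptide defines full inhibition; unlabelled decapeptide titrated as control.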
# Hsp90 Hop PPI = qHTS Assay for Disrupters of an Hsp90 Co-Chaperone Interaction; Hsp90 C-terminal peptide / TPR2A (Hop) interaction, human; AlphaScreen TPR2A-His6 binding biotin-Hsp90 C-terminal peptide; Potency, µM (series often up to 57 µM), inactives show at the top dose activity change, negative = inhibition; actives 0.44% (n = 71,000); active means well fitted curve in either direction with a large enough effect; inconclusive means small, poorly fitted or top-dose-only effect, or another doubt; further: potency means the concentration at half of the fitted maximal effect; on the % scale 0 is the no-effect control and ±100 the full control effect
# TsaE inh = qHTS Assay for Inhibitors of YjeE. purified YjeE enzyme, qHTS inhibition assay. Potency, µM. actives 0.05% (n = 71,000). AID 605, 2007
#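 Purified YjeE (10 uM) with BODIPY Texas Red-labeled ADP probe (2 uM); compounds pin-transferred, 15 min at room temperature. Binding inhibition read as decreased fluorescence polarization; ADP titration as control.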
# Hsp90 TPR2A CRC = Confirmation Concentration-Response Assay and Counterscreen for Disrupters of an Hsp90 Co-Chaperone Interaction. shares compounds with Hsp90 Hop PPI. AlphaScreen TPR2A-His6 / biotin-Hsp90 peptide binding. activity, negative = inhibition, % at 40 µM or 46 µM, hits read low. actives 100% (n = 45);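 active means compound lowering the Hsp90 and TPR2A binding signal, whether or not the linker counterscreen also flagged it as an artifact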
# * marks the source's active call; other numbers are inactive results; i = inactive; ? = inconclusive; / = no result shown; + = active, no number; ! = not confirmed by another sample; [ ] = dose if it differs, or a comment. The list is not random: actives were taken first. Their share in the collection is about 0.46%. Unless noted, the call rests on the fitted dose curve; in most records, active means well fitted curve in the direction sought with a large enough effect; inconclusive means small, poorly fitted or top-dose-only effect, or another doubt; inactive means no such curve, though single readings can be large; an effect the other way counts as inactive or inconclusive.
SMILES,USP2a inhib,BRCT inh green,BRCT inh red,Hsp90 Hop PPI,TsaE inh,others
Cc1nc2c(=O)n(C)c(=O)nc-2n(C)n1,/,/,/,/,/,Hsp90 TPR2A CRC=+
CCCN1CCc2cccc3c2[C@@H]1Cc1ccc(O)c(O)c1-3,3.0%,0.4%,-1.3%,-26.3%,i,
CN(C)C1C(=O)C(C(N)=O)=C(O)[C@@]2(O)C(=O)C3=C(O)c4c(O)ccc(Cl)c4[C@](C)(O)C3CC12 (stereo partly drawn),10µM*,-2.6%[3.08 µM],-2.9%,/,/,
CCCCCCCCc1ccc(O)cc1,/,-1.2%,-2.7%,1.7%,i,
CN[C@H]1[C@H](C)O[C@@H](O[C@@H]2C/C=C(/C)C/C(C)=C\C=C/CC[C@@H](C)CNC(=O)/C=C\C=C/[C@H]2C)C[C@@H]1O,/,/,/,-2.6%[11 µM],i,
C[C@@H]1O[C@H]1P(=O)(O)O,3.0%,-1.5%,-1.1%,-8.7%,i,
Cn1nc(-c2ccccc2)nc2c(=O)n(C)c(=O)nc1-2,/,/,/,/,/,Hsp90 TPR2A CRC=+
COc1cc2c(cc1OC)[C@]13CCN4CC5=CCO[C@@H]6CC(=O)N2[C@@H]1[C@H]6[C@@H]5C[C@H]43,/,/,/,-7.3%,i,
O=c1cccc2n1C[C@@H]1C[C@H]2CN2CCCC[C@H]12,/,/,/,0.4%,i,
COc1cc2c(cc1O)CCN[C@H]2C,/,/,/,-1.7%,i,
Brc1ccc(Oc2cc(Br)c(Br)cc2Br)c(Br)c1,/,-0.8%,0.6%,31.6µM*!,i,
C[n+]1c2cc(N)ccc2cc2ccc(N)cc21,69.2%,1.26µM*,-7.8%,/,/,
Oc1cccc2cccnc12,-29.7%,0.2%[15.4 µM],2.2%[15.4 µM],10µM*!,i,
CN(C)[C@@H]1C(=O)C(C(N)=O)=C(O)[C@]2(O)C(=O)C3=C(O)c4c(O)ccc(Cl)c4[C@](C)(O)[C@H]3C[C@@H]12,23.2%[17.1 µM],0.5%[34.4 µM],-0.2%[34.4 µM],-5.0%[26 µM],i,
N[C@H](Cn1oc(=O)[nH]c1=O)C(=O)O,/,/,/,-8.7%,i,
Clc1ccc(C(c2ccc(Cl)cc2)C(Cl)(Cl)Cl)cc1,-5.6%,1.2%,-2.2%,27.3%,i,
C[n+]1c(/C=C\c2ccc(O)c3ncccc23)[se]c2ccccc21,/,-2.2%[15.4 µM],4.9%[15.4 µM],3.16µM*,i,
CCOC(=O)c1ccc(NC(=O)c2c(O)[nH]c(=O)[nH]c2=O)cc1,77.1%,12.6µM*,-2.0%,-4.2%,i,
C=C[C@@H]1CN2CC[C@H]1C[C@H]2[C@@H](O)c1ccnc2ccccc12,/,/,/,1.2%,i,
CCCCc1ccc(C(=O)O)nc1,-5.8%[17.1 µM],-0.5%,0.0%,2.51µM*,i,
CN(N=O)c1cc(O)ccc1O,15.8µM*,?,31.6µM*,?,100µM*,
Clc1ccc(C(c2ccc(Cl)cc2)C(Cl)Cl)cc1,/,2.3%,1.2%,31.6µM*,i,
C[C@H]1CC[C@]2(NC1)O[C@@H]1C[C@@H]3[C@@H]4CC=C5C[C@H](O)CC[C@@]5(C)[C@H]4CC[C@@]3(C)[C@H]1[C@@H]2C,/,/,/,-4.0%,i,
CCn1nc(-c2ccccc2)nc2c(=O)n(C)c(=O)nc1-2,-7.5%,-2.2%,-0.7%,1.26µM*,i,Hsp90 TPR2A CRC=+

# Source: PubChem BioAssay (National Center for Advancing Translational Sciences (NCATS))
